Tau fibril ThT: inhibitors of human tau fibril formation, thioflavin T binding | P10636 | Potency, µM (series often up to 57.4 µM), for the others: at the highest dose activity, negative = inhibition, hits mostly inhibitors | recombinant tau K18 P301L, heparin-induced fibrillization, ThT fluorescence | 2.1% of 270,000 active; note: potency is the fitted concentration of half-maximal effect; nearly all actives have a fitted effect of over 55% in size
Target sequence (P10636 561-689 P618L limits assumed): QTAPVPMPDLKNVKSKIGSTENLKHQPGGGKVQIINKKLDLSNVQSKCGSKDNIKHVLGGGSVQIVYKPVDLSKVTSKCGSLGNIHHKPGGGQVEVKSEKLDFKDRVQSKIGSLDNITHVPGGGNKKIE
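ThT emission at 510 nm, taken 1 hr after adding 30 uM dye, quantifies aggregates formed when 20 uM heparin acts on human tau K18 P301L for 6 hr at 37 C.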
Tau fluor cs: counter-screen for tau fibril formation inhibitors | Potency, µM (series often up to 57.7 µM), for the others: at the top dose activity change, negative = decrease | 0.93% of 280,000 active | AID 1463 | tau K18 P301L Alexa594 fluorescence, heparin fibrillization; note: potency is the fitted concentration of half-maximal effect; nearly all actives have a fitted effect of over 55% in size
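Human tau K18 P301L (15 uM unlabeled, 0.24 uM Alexa 594-labeled) in 100 mM sodium acetate pH 7 with 20 uM heparin, 6 hr at 37 C. ThT 30 uM added, 1 hr ambient; Alexa 594 FP and total fluorescence read at 555/632 nm.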
Tau FP inhib: tau fibrillization inhibition (FP). P10636. K18 P301L tau heparin fibrillization, Alexa594 FP, 6 h. Potency, µM (titrated, usually from 57.7 µM), inactives show at the top dose activity, negative = inhibition, actives largely listed as inhibitors. 0.39% of 280,000 active; note: potency is the fitted concentration of half-maximal effect; nearly all actives have a fitted effect of over 55% in size
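Human K18 P301L fragment (15 uM unlabeled plus 0.24 uM Alexa 594-labeled) in 100 mM sodium acetate pH 7 with compound, aggregation induced by 20 uM heparin for 6 hr at 37 C. ThT (30 uM) added for 1 hr, then Alexa 594 FP read.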
Sfp PPTase inh: Sfp phosphopantetheinyl transferase inhibition. Q9F4F7. Biochemical Sfp PPTase activity, qHTS. Potency, µM, without a hit: largest response in the series, negative = inhibition, most hits filed as inhibitors. 3.5% of 310,000 active;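 note: the enzyme is Sfp with the accession as filed and its product quenches rhodamine fluorescence; potency is the fitted concentration of half-maximal effect; 0% = enzyme reaction without inhibitor and -100% = no enzyme wells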
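Sfp 15 nM + cpd, 15 min RT; start w/ rhodamine-CoA 5 uM, BHQ-2-YbbR 12.5 uM (final); 50 mM Hepes pH 7.6, 10 mM MgCl2, 0.01% NP-40, 0.01% BSA; read 525/598 nm at 0 and 30 min.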
FBPA coupling cs: inhibits coupling enzyme system, counter-screen for aldolase hits. coupling enzyme system counterscreen, AmpLite Red fluorescence. AID 2472. 0.67% of 290,000 active. activity change, negative = inhibition, % at 58.2 µM, hits read low; in the data active = activity change below about -30%
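Compounds tested against the coupling enzymes alone at 57.5 uM final; readout was AmpLite Red fluorescence (525/598 nm) after 20 min at RT.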
The depositor's hits bear a star; ? = inconclusive; · = no result shown; [ ] = remark or other dose. In the library only some 5.2% were active in any assay of this set; here they are far more common. Unless noted, calls come from the whole dose curve; as a rule, active = well fitted curve in the direction sought with a large enough effect; inconclusive = small, poorly fitted or top-dose-only effect, or another doubt; inactive = no such curve, though single readings can be large; an effect the other way counts as inactive or inconclusive. Unless noted, % is set by controls: 0 for no effect and ±100 for the full control effect.

SMILES	Tau fibril ThT	Tau fluor cs	Tau FP inhib	Sfp PPTase inh	FBPA coupling cs
C=CCOC(=O)C1=C(C)NC2(O)c3ccccc3C(=O)C12O (stereo not drawn)	13µM*	-14%	?	5%	1
Cc1ccc2oc(=O)c3cnn(CC(=O)N4CCN(c5cccc(C(F)(F)F)c5)CC4)c3c2c1	-7%	2%	-5%	·	·
CSc1n[nH]c2nc3c(c(=O)n12)C1(CCCCC1)Cc1ccccc1-3	-25%	?	8%	18µM*	-5
CCN(c1ccccc1)S(=O)(=O)c1nnc(NC(=O)COc2ccccc2F)s1	4.5µM*	-21%	?	·	·
CCN(CC)S(=O)(=O)c1ccc(N2CCOCC2)c(NC(=S)NC(=O)c2ccco2)c1	?	?	?	20µM*	1
Cc1ccc(/C=C/C(=O)Nc2ccc(S(N)(=O)=O)cc2)o1	?	-12%	-9%	10µM*	1
CCc1ccc(S(=O)(=O)c2nnn3c2nc(Nc2cccc(C)c2C)c2sccc23)cc1	-3%	-15%	-9%	·	·
CC(=O)Nc1nc(-c2ccc([N+](=O)[O-])cc2)cs1	-5%	-7%	9%	17%	0
COc1cc(/C=C(\CC(=O)O)c2nc3ccccc3s2)cc(OC)c1O	?	-22%	13%	35µM*	1
Oc1ccc(O)c(Cc2nc3ccccc3s2)c1	?	?	15%	50µM*	0
Cn1c(=O)c2c(nc(SC3C(=O)CC(C)(C)CC3=O)n2C)n(C)c1=O	-3%	-4%	-6%	56µM*	1
Cc1[nH]nc(-c2ccc(O)cc2O)c1Oc1ccccc1	-22%	14µM*[quencher]	18%	17%	1
Cc1ccc(CN2C(=O)N/C(=C\c3ccc(-c4ccc(C(=O)O)cc4C)o3)C2=O)cc1	?	-12%	8%	-27%	5
COc1ccccc1NC(=O)CN1CCC(n2nnc3cc(F)ccc32)CC1	-22%	-15%	3%	4%	0
Fc1cccc(C[n+]2csc3ccccc32)c1	25µM*	-23%	?	20µM*	-2
COc1ccc(COC[C@H](C)[C@H](O[Si](C)(C)C)[C@@H](C)[C@H]2OC(=O)[C@H]2C)cc1	·	·	·	-6%	1
CCn1c(SCc2nc3sc(C(=O)O)c(C)c3c(=O)[nH]2)nnc1-c1ccc(Cl)cc1	-16%	-2%	0%	-2%	9
CC1(C)CC(=O)C(CC(=O)Nc2ccc(S(N)(=O)=O)cc2)=C(O)C1	-10%	-6%	0%	-1%	-2
O=C1C(Nc2ccccc2)=C(N2CCCCC2)C(=O)c2ccccc21	18µM*	-26%	?	-1%	-50*
Cc1ccc(/C=N/N=C2/NC(=O)C(CC(=O)Nc3ccccc3)S2)o1 (stereo not drawn)	-9%	-14%	-10%	-18%	-2
O=S(=O)(c1ccc2c(c1)CCCN2)N1CCCC2CCCCC21 (stereo not drawn)	-16%	?	19%	-10%	3
COc1ccc(-n2c(SCC(=O)C(C)(C)C)nc3c(sc(=S)n3-c3ccccc3)c2=O)c(OC)c1	·	·	·	3.5µM*	-7
CCOC(=O)CCSc1nc(N2CCOCC2)c2c(c1C#N)CC(C)(C)OC2	·	·	·	-2%	3
CCCC[n+]1c2ccccc2cc2ccccc21	·	·	·	?	0
CCOc1cc([N+](=O)[O-])cc(/C=C2/NC(=O)N(Cc3ccccc3F)C2=O)c1O	14µM*	?	-3%	-16%	7
SMILES	Tau fibril ThT	Tau fluor cs	Tau FP inhib	Sfp PPTase inh	FBPA coupling cs
COc1cccc(N2CC(C(=O)Nc3nnc(SCC(=O)c4ccccc4)s3)CC2=O)c1 (stereo not drawn)	-17%	?	-9%	79µM*	5
CCc1cc2c(c(CC)n1)CCC(=O)N2Cc1ccc(-c2ccccc2-c2nn[nH]n2)cc1	-8%	-9%	-13%	-2%	13
COc1ccc(S(=O)(=O)Cc2ccc(C(=O)N3CCN(c4ccccn4)CC3)o2)cc1	-18%	-13%	-7%	-8%	-2
CCOc1ccc2c(c1)nc(SCC(=O)c1cccs1)n2C	-12%	-2%	3%	?	-8
Cc1ccc(/C=N/n2c(C)n[nH]c2=S)o1	3%	10%	4%	-12%	3
CCC1(CC)C(=O)C2=C3C1[C@H](C(=O)OC)CC(C(=O)OC)C[C@H]3[C@H]1C(=O)N(C)C(=O)[C@H]1[C@H]2C (stereo partly drawn)	·	·	·	7%	1
N#Cc1c(/N=C/C=C/c2ccccc2)sc2c1CCCC2	?	-12%	1%	25µM*	2
CCn1cc(C(=O)Nc2ccc(C(C)C)cc2)c2cc(OC)c(OC)cc2c1=O	?	?	6%	·	·
O=[N+]([O-])c1ccc(-c2c[nH]c(=S)[nH]2)cc1	25µM*	?	?	3.5µM*	3
COc1ccccc1NCc1cccn1-c1nnc(N2CCCCCC2)s1	?	-27%	1%	·	·
CC1=C(C(=O)Nc2ccccc2Cl)C(c2cccc(O)c2)n2ncnc2N1 (stereo not drawn)	2%	1%	1%	·	·
COc1ccc(C=C2C(=O)c3ccccc3C2=O)cc1O	8.9µM*	-30%	-6%	-18%	2
Cc1cc2cc(CNC(=O)c3ccco3)ccc2n1C	?	-17%	-3%	79µM*	-17
CCN(CC)S(=O)(=O)c1ccc(NC(=O)Nc2cccc(C(F)(F)F)c2)cc1	-4%	?	7.9µM*	?	-5
CC1=NN(c2ccccc2)C(=O)/C1=C\c1cc(C)n(-c2cccnc2)c1C	?	-20%	-8%	-9%	-1
Cc1nn(-c2ccccc2)c(N2CCCC2)c1/C=C1\N=C(c2ccc(OC(C)C)cc2)OC1=O	10µM*	-21%	10%	-10%	0
N#C/C(=C\c1ccc2c(c1)OCO2)C(N)=S	-17%	-15%	1%	?	0
CC[n+]1c(/C=C(\C)Nc2ccccc2)sc2ccccc21	?	-3%	4%	56µM*	-2
COC(=O)[C@H]1[C@H]2C[C@@H]3c4[nH]c5cc(OC)ccc5c4CCN3C[C@H]2C[C@@H](OC(=O)c2ccc(N)cc2)[C@@H]1OC	14µM*	?	-4%	10%	2
Clc1cccc2c1Sc1ccccc1CC2N1CCNCC1 (stereo not drawn)	?	-22%	-7%	56µM*	-1
Oc1c(Cl)cc(Cl)cc1C=Nc1cc(C(F)(F)F)ccc1N1CCc2ccccc2C1	28µM*	-28%	?	-7%	-27
COc1ccc(-c2nc(SC)n(C)c(=O)c2C#N)cc1OC	-9%	2%	2%	-9%	-3

High-throughput results: PubChem, National Center for Advancing Translational Sciences (NCATS)
